In the supplement of paper PMC13380429:

Tested on: Vero E6 infected with SARS-CoV-2
Assay: inhibition of SARS-CoV-2 cytopathic effect; higher = more antiviral protection, active = above 15
Details: 48 h

Measured: inhibition of SARS-CoV-2 cytopathic effect

CNCCC=C1c2ccccc2C=Cc2ccccc21 [norcyclobenzaprine]
inactive: 1 nM -0.66% | 8.33 nM 3.83% | 100 nM -2.37% | 833.33 nM -0.19% | 10000 nM -7.92%

CC(C)(O)C(=O)N1CCN(c2ccc(C(F)(F)F)c(C3=C(c4c[nH]c5ccccc45)C(=O)NC3=O)c2)CC1
inactive: 1 nM -0.88% | 8.33 nM -0.68% | 100 nM -5.41% | 833.33 nM -0.21% | 10000 nM 4.03%

O=C(O)CCNC(=O)c1ccccc1 [betamipron]
inactive: 1 nM -2.23% | 8.33 nM -0.21% | 100 nM 0.07% | 833.33 nM -1.91% | 10000 nM -2.18%

Cc1cc(C(C)(C)CC(C)(C)C)ccc1OCCOCC[N+](C)(C)Cc1ccccc1 [methylbenzethonium-chloride]
inactive: 1 nM -1.31% | 8.33 nM -1.52% | 100 nM -3.07% | 833.33 nM -0.46% | 10000 nM -4.8%

CC(=O)OCC(=O)[C@@]1(O)[C@@H](C)C[C@H]2[C@@H]3CCC4=CC(=O)C=C[C@]4(C)[C@@]3(F)[C@@H](O)C[C@@]21C [betamethasone-acetate]
inactive: 1 nM -1.36% | 8.33 nM 0.805% | 100 nM 0.555% | 833.33 nM 0.57% | 10000 nM -0.935%

CC(C)C1=C2[C@H]3CC[C@@H]4[C@@]5(C)CC[C@H](OC(=O)CC(C)(C)C(=O)O)C(C)(C)[C@@H]5CC[C@@]4(C)[C@]3(C)CC[C@@]2([C@@H](O)CN(CCN(C)C)Cc2ccc(Cl)cc2)CC1=O
inactive: 1 nM -0.51% | 8.33 nM 1.17% | 100 nM -0.05% | 833.33 nM 0.73% | 10000 nM -1.86%

Cc1cnc(-c2cc(N3CCN(C(=O)CCS(C)(=O)=O)CC3)ncc2Cl)c(C)c1
inactive: 1 nM -1.36% | 8.33 nM -0.24% | 100 nM 0.43% | 833.33 nM -2.37% | 10000 nM -0.86%

Cc1ccc(=O)n(-c2ccccc2)c1 [pirfenidone]
inactive: 1 nM 3.93% | 8.33 nM 6.69% | 100 nM 3.96% | 833.33 nM 3.47% | 10000 nM 5.58%

CCn1cc(C(=O)O)c(=O)c2cc3c(cc21)OCO3 [oxolinic-acid]
inactive: 1 nM -1.5% | 8.33 nM 0.26% | 100 nM -1.8% | 833.33 nM -0.9% | 10000 nM -3.06%
